According to PubChem BioAssay (NCI):
The panel holds about 83,000 compounds, 20% with a hit somewhere; the sample as a whole holds those more often.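 Note: values are percent growth. 100 is the growth of untreated cells, values between 100 and 0 indicate rising inhibition; between -100 and 0 indicates cell death.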 Values without a mark were called inactive. Active and inactive are the calls of the source. How the source made its calls: active means growth percent below 10; inactive means the rest.

How the values were obtained:
Assay in all cases: NCI-60 one-dose screen, 48 h (100 = growth as untreated, 0 = no growth, -100 = all killed)
NCI-H23 lung = conditions: 10 µM unless noted
NCI-H226 lung = conditions: 10 µM unless noted
NCI-H322M lung = conditions: 10 µM unless noted
HOP-62 NSCLC = conditions: 10 µM unless noted
HOP-92 NSCLC = conditions: 10 µM unless noted
NCI-H522 lung = conditions: 10 µM
786-0 renal = conditions: 10 µM unless noted
COLO 205 colon = conditions: 10 µM unless noted
A549/ATCC NSCLC = conditions: 10 µM unless noted
NCI-H460 lung = conditions: 10 µM unless noted

Structure (SMILES)	growth (NCI-H23 lung)	growth (NCI-H226 lung)	growth (NCI-H322M lung)	growth (HOP-62 NSCLC)	growth (HOP-92 NSCLC)	growth (NCI-H522 lung)	growth (786-0 renal)	growth (COLO 205 colon)	growth (A549/ATCC NSCLC)	growth (NCI-H460 lung)
Cc1cc(Br)c(C)cc1Br	97.9%	94.4%	96.4%	99.4%	91.4%	96%	101%	110%	–	–
N/C(=N\c1nc2ccccc2s1)NC(=O)Nc1ccccc1Cl	34.9%	35.3%	45%	28.6%	139%	–	36.6%	-44.4% (active)	21.6%	–
CC(C)C[C@H](NC(=O)/C=C/Cn1ccc2ccccc2c1=O)B(O)O	56.3%	-15.5% (active)	85.4%	44.8%	99.7%	–	55.1%	49.7%	69%	–
COc1cc(-c2nc3nc4sc(C)c(C)c4c(=O)n3[nH]2)cc(OC)c1OC	94.1%	112%	93%	74.2%	70.8%	61.4%	87.9%	94.2%	–	–
O=C(Nc1ccc(Cl)cc1)Nc1nc2ccc(OC(F)(F)F)cc2o1	68.6%	107%	113%	114%	71.9%	–	105%	118%	75.1%	–
O=C(Nc1ccccc1)c1cc(-n2cnc([N+](=O)[O-])c2)cc(-n2cnc([N+](=O)[O-])c2)n1	98.6%	86.2%	92%	102%	49.7%	–	102%	97.4%	87%	–
O=C1/C=C/[C@@H](O)[C@@H]2C[C@@H](O)C[C@H]2/C=C/CCC[C@H](CO)O1	13.5%	-63.4% (active)	41.7%	43.6%	58.3%	–	-59.6% (active)	-71.6% (active)	31.3%	–
Fc1ccc(-c2nn3c(-c4cc(C(F)(F)F)cc(C(F)(F)F)c4)nnc3s2)cc1	45.5%	6.11% (active)	56.3%	-11.5% (active)	-20.5% (active)	–	–	73.1%	33.3%	4.16% (active)
CCNCCCn1c2c(c3ccc(F)cc3c1=O)C(=O)c1cc(OC)cnc1-2	-40.4% (active)	-59.1% (active)	-3.52% (active)	-29% (active)	-15.5% (active)	–	-38.4% (active)	-32% (active)	-62.6% (active)	–
Cc1ccc(-c2cc(-c3ccccc3)n(-c3ccccc3)n2)cc1	95.9%	97.9%	97.3%	-2.85% (active)	108%	79%	92.9%	112%	–	–
O=C1C=CC(=O)N1c1ccccc1N1C(=O)C=CC1=O	115%	101%	122%	94.5%	82.8%	–	110%	57.7%	121%	–
Cc1ccc(C2=Nc3c(ccc4c(C)c(C)c(=O)oc34)OC2)cc1	97.4%	101%	90.2%	97.3%	87.1%	–	93.6%	111%	99.5%	–
Cc1ccc(/C=C(/C#N)n2nnc3ncccc32)cc1	-1.23% (active)	32.1%	28.2%	20.5%	-19.5% (active)	–	5.6% (active)	-45.3% (active)	2.14% (active)	–
COc1ccc(CC(=O)Nc2nn3c(-c4cc(C(F)(F)F)cc(C(F)(F)F)c4)nnc3s2)cc1	35.2%	62.8%	90.6%	98.9%	15.4%	–	–	104%	78.1%	56.6%
N#Cc1c(NC(=O)c2ccco2)[n+]([O-])c2ccccc2[n+]1[O-]	110%	86.1%	103%	82.9%	164%	–	99.2%	105%	99.7%	–
COc1cc(/C(Cl)=C/C=C/C(=O)c2c(C)[n+]([O-])c3ccc(Cl)cc3[n+]2[O-])cc(OC)c1OC	63.7%	54.3%	96.3%	7.24% (active)	68.8%	-33.4% (active)	35.1%	-14.8% (active)	–	–
